Screening results: PubChem BioAssay, Buhrlage Lab, Dana-Farber Cancer Institute and Novartis Institutes for BioMedical Research (Cambridge, Mass)
Shown are actives, neighbours in structure and some others; about 4.6% of the full set was active somewhere.
USP10 inh = inhibitors of human USP10 deubiquitinase; purified USP10, Ub-rhodamine fluorescence, 60 min; inhibition, % at 20 µM; hit rate 1.1% among 47,000
UCHL1 block = blocks human UCHL1 ubiquitin-rhodamine cleavage; P09936; purified UCHL1, Ub-rhodamine cleavage fluorescence; inhibition, % at 20 µM; hit rate 0.2% among 47,000; AID 1645859
USP7 inh = human USP7 deubiquitinase inhibition | Q93009 | purified USP7, Ub-rhodamine cleavage fluorescence | inhibition, % at 20 µM | hit rate 0.3% among 47,000 | AID 1645854
Target sequence (Q93009 whole entry, looked up): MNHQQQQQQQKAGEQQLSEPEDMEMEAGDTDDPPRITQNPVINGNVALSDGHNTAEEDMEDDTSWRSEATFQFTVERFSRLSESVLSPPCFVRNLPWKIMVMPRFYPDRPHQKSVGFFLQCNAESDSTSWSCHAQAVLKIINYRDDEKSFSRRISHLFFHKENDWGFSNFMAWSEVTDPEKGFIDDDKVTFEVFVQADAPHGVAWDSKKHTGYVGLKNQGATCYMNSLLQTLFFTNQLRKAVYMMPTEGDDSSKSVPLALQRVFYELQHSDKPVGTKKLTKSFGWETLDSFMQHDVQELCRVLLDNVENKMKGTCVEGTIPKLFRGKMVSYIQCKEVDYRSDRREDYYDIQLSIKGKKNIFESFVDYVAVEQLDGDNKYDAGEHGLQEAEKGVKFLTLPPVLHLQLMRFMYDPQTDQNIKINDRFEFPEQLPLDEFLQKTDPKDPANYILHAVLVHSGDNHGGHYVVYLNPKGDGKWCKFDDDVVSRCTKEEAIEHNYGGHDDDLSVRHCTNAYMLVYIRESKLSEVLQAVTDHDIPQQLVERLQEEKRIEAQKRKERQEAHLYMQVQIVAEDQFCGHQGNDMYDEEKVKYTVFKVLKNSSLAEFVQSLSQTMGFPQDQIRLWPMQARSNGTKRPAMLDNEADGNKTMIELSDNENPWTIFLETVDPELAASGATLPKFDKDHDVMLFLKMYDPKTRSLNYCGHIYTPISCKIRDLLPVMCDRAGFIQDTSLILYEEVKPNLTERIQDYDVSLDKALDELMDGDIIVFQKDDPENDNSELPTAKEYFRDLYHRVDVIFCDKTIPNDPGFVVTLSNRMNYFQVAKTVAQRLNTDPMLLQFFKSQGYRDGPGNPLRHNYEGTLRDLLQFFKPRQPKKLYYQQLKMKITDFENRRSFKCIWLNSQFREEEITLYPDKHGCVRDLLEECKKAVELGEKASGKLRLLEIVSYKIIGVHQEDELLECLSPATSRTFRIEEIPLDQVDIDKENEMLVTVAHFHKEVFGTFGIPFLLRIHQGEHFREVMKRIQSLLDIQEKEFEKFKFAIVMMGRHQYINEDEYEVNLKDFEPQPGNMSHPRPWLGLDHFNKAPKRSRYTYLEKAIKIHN
USP8 inh = human USP8 deubiquitinase inhibition; P40818; hit rate 4.2% among 47,000; purified USP8, Ub-rhodamine cleavage fluorescence, 30 min; inhibition, % at 20 µM; AID 1645853
Each line names hits and unclear results; the compound was inactive in the other large screens. No stated cut-off is given here; in the data, active means inhibition above about 30%; inactive means the rest.

O=S(=O)(c1cccc2cccnc12)N1CCN(c2ccc(F)cc2)CC1	USP8 inh 55.9
O=C(CSc1nnc2n(-c3ccccc3)c(=O)c3ccccc3n12)c1ccc(F)cc1	USP8 inh 36.4
CCCC(O)CCCCCCCc1cc(O)cc(O)c1C(=O)OC(CCC)CCCCCCCc1cc(O)cc(O)c1 (stereo not drawn)	USP10 inh 76.2
Cc1ccc2nc(-c3ccccc3O)c(Nc3ccc(Cl)cc3)n2c1	USP8 inh 76.1
O=C(Nc1cccc(Cl)c1)c1[nH]nc2c1COc1ccccc1-2	USP8 inh 75
Cc1cccc(NC(=O)Cn2cc(C(=O)N3CCCCC3)c(=O)c3ccc(C)nc32)c1	none
O=C(Nc1nc2ccccc2s1)c1cc2ccc3cccnc3c2[nH]1	USP10 inh 35.2
COc1ccc(O)c(C(=O)c2cnc3c(c2)c(C)nn3-c2cccc(Cl)c2)c1	none
O=C(O)COc1ccccc1/C=C1\CCc2c1nc1ccccc1c2C(=O)O	none
Cc1ccc2c(c1)N(C)C(=O)c1cc(NC(=O)c3ccc(F)cc3)ccc1O2	USP10 inh 40, USP8 inh 77
CC(C)OCCCN1C(=O)c2[nH]nc(-c3ccccc3O)c2C1c1cccc(Cl)c1 (stereo not drawn)	USP8 inh 54.9
COc1cccc(CNC(=O)c2ccc3c(c2)NC(=O)C2CCCN32)c1OC (stereo not drawn)	USP8 inh 70.3
CCOC(=O)C1CCN(C(=O)c2ccc3c(c2)NC(=O)C2CCCN32)CC1 (stereo not drawn)	USP8 inh 92.9
COc1ccc(NC(=O)c2[nH]nc3c2CCc2ccccc2-3)c(OC)c1	none
O=C(C1CCCC1)N1Cc2ccccc2CC2(CCN(CC3CCOCC3)C2)C1 (stereo not drawn)	none
O=C(Nc1nc2c(s1)COCC2)c1cc(-c2ccco2)[nH]n1	USP8 inh 86
O=C(Cn1nnc2ccccc21)Nc1nc(-c2ccc3c(c2)CCN3C(=O)c2ccccc2F)cs1	USP10 inh 50, USP8 inh 77
CC(=O)c1ccc(NC(=O)CN2CCCc3ccccc32)cc1	none
CCS(=O)(=O)N1Cc2ccccc2CC1C(=O)Nc1nc(-c2ccccc2)c(C)s1 (stereo not drawn)	USP8 inh 46.2
COC[C@H]1CCCN1C(=O)CC[C@H]1CNC(=O)[C@@H]2[C@@H](CCN2C2CCOCC2)N1C	USP8 inh 40
COc1ccc(NC(=O)c2[nH]nc3c2COc2ccccc2-3)c(OC)c1	USP8 inh 59
O=C(CCn1c(=O)c2sccc2n(Cc2ccc([N+](=O)[O-])cc2)c1=O)NCc1ccccc1	USP10 inh 39.2, USP8 inh 60.8
CN(C)c1cccc(C2CN(C(=O)c3noc4c3CCCC4)CCO2)n1 (stereo not drawn)	none
CC(C)(C)Cc1nnc(-c2cnc3onc(C4CCCC4)c3c2)o1	USP8 inh 35.4
CSc1nc2ncn(CC(=O)Nc3cccc(Cl)c3)c(=O)c2s1	USP8 inh 33
Cc1ccccc1Nc1c(-c2ccccc2O)nc2c(C)cccn12	none
CCCOc1cccc(C(=O)NCC(c2ccco2)N2CCOCC2)c1 (stereo not drawn)	none
Fc1cc(F)c2[nH]cc(-c3nnnn3-c3ccc4ccccc4c3)c2c1	USP10 inh 31.5, USP8 inh 55.4
CCC(=O)Nc1nc2cc(NC(=O)Nc3ccc(OC)c(OC)c3)ccc2s1	none
CC1(C)C2CC[C@](C)(C2)C1NS(=O)(=O)c1ccc(Cl)cc1 (stereo partly drawn)	none
CCCCC/C=C/c1c(O)cc(CC=C(C)C)c(O)c1C=O	none
Cc1ccccc1NS(=O)(=O)c1cc2[nH]c3c(c2cc1C)C(=O)CCC3	USP8 inh 40
Cc1nnc(-c2ccc3ccn(CC(=O)N4CCN(c5ccccc5)CC4)c3c2)o1	USP10 inh 47, USP8 inh 96
CCc1ccc(NC(=O)Cn2c(=O)n(-c3ccc(CC(=O)NCc4ccco4)cc3)c(=O)c3ccccc32)cc1	none
CC(C)CC(=O)N1C[C@@H]2CCN(c3ncccn3)C[C@@H]2C1	none
Cc1cc(Cl)c2c(c1)[C@]1(C(=O)N2)N2CCC[C@H]2[C@@H](C(=O)c2cc3ccccc3o2)[C@]12C(=O)Nc1ccccc12	USP8 inh 41
Cc1nn(-c2ccc(Cl)cc2)c2[nH]c(=O)c(CNCCN(C)C)cc12	USP8 inh 53.4
Cc1nc(C)c(-c2nc(-c3ccc4c(c3)[nH]c(=O)n4C3CCCC3)no2)s1	none
COc1ccc(-c2cc(C(=O)NCCc3ccc(S(N)(=O)=O)cc3)c3ccccc3n2)cc1	USP8 inh 52.7
Cc1nnc(-c2ccc3ccn(CC(=O)NC4CCCC4)c3c2)o1	none
O=C(Nc1ccc2ccccc2n1)c1ccc(Cl)cc1	USP8 inh 59.2
CCCCCCCCC/C=C/C(=O)CCc1c(O)c(C=O)c2c(c1O)C(=O)OC2O (stereo not drawn)	USP10 inh 45.4, UCHL1 block 86.3, USP7 inh 86.7, USP8 inh 31.4
CC(=O)Nc1ccc(C(=O)Nc2cccc(-c3noc(C)n3)c2)cc1	none
NC(=O)CN1CCC(c2cc(OCc3ccccc3)no2)CC1	none
COc1ccc(CNCc2cc3c(C)nn(-c4ccccc4)c3[nH]c2=O)cc1	USP8 inh 64.5
CC(C)CCN1C(=O)C2C(C(=O)Nc3ccc(Oc4ccccc4)cc3)C3C=CC2(O3)C1C(=O)NC1CCCCC1 (stereo not drawn)	USP8 inh 30.5
NS(=O)(=O)c1ccc(CCNC(=O)c2cc(-c3ccc4c(c3)OCO4)nc3ccccc23)cc1	USP8 inh 31.1
CCN1CCN(C(=O)c2ccc3c(c2)NC(=O)C2CCCCN32)CC1 (stereo not drawn)	none
O=C(NCc1ccccc1F)c1c(O)c2cnn(Cc3ccccc3)c2[nH]c1=O	USP8 inh 79.6
Cc1nn(-c2ccccc2)c2[nH]c(=O)c(CNCc3ccccc3Cl)cc12	USP8 inh 72.3
O=C(Cc1ccc(Cl)c(Cl)c1)Nc1cccc2ncccc12	none
c1ccc2c(c1)CCc1c-2nc2ccccc2c1N1CCOCC1	USP8 inh 83.0
O=C(Cc1cccnc1)Nc1ccc(N2CCN(C3CCCC3)C2=O)nc1	USP8 inh 36.8
CCOc1ccccc1NC(=O)Cn1c(=O)n(CCCC(=O)NCc2ccc(C)cc2)c(=O)c2sccc21	USP10 inh 56.1, USP7 inh 35.9, USP8 inh 47.2
Cc1nnc(-c2ccc3ccn(CC(=O)N4CCCc5ccccc54)c3c2)o1	USP10 inh 85, UCHL1 block 51, USP8 inh 91
O=C(Nc1nc2c(Cl)cccc2s1)c1cc2ccccc2oc1=O	none
Cn1nc(C2CCCN(C(=O)COc3ccccc3)C2)c2nccnc21 (stereo not drawn)	none
Cc1nnc(C2CCN(CC(=O)Nc3ccc(Br)cc3)CC2)s1	none
Cc1ccc(CN2CCN(CC(=O)NC(C)c3ccccc3)C2=O)cc1 (stereo not drawn)	none
Cn1c(=O)c2c(-c3ccncc3)cc(-c3ccccc3)nc2n(C)c1=O	none
O=C(Nc1ccc2c(c1)OCO2)C1CCN(C(=O)c2ccc3n[nH]nc3c2)CC1	USP8 inh 36
CCN1CCN(C(=O)c2sc(-c3ccc(F)cc3)nc2C)CC1	none
COc1ccccc1CNC(=O)CCCCn1c(=O)c2ccccc2n(CC(=O)Nc2ccc(C)cc2C)c1=O	USP10 inh 49.9, USP8 inh 45.6
CCOc1ccc(-c2nnc(-c3cnc4onc(C5CCCC5)c4c3)o2)cc1	USP10 inh 31.5
